Source: PubChem (National Center for Advancing Translational Sciences (NCATS))
The list is not random: actives were taken first. Their share in the collection is about 5.9%.
ATXN2 expr inh: Primary qHTS for Inhibitors of ATXN expression; HEK-293 ATXN2-luciferase reporter, luminescence, 24 h; Potency, µM (series often up to 57 µM), for inactives: at the highest dose activity change, negative = inhibition, actives largely listed as inhibitors; 0.72% of 360,000 active; AID 1745845, 2022; also: % is scaled to controls: 0 for no effect and ±100 for the full control effect; nearly all actives have a fitted effect of over 55% in size
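qHTS (up to 57 uM final) was run with 24 h compound exposure of reporter cells at 37 °C. Each well was multiplexed: SteadyGlo luminescence measured ATXN2-luciferase expression after a fluorogenic Gly-Phe-AFC viability readout (25 uM final).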
HepG2 viability: qHTS for Inhibitors of TGF-b: Cytotox Counterscreen; HepG2 CAGA-GFP viability, ATP luminescence, 18 h; Potency, µM (highest dose often 46.1 µM), inactives show top-dose activity change, negative = cytotoxicity, most hits filed as cytotoxic; 0.76% of 410,000 active; AID 588856, 2011
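HepG2 CAGA-GFP cells (1000/well, DMEM with 1% FBS) received compound, then TGF-beta at 500 pg/mL final, and were incubated 18 hours at 37 degrees C. Viability was read by CellTiter-Glo luminescence. Media-only wells were set as complete cell-killing and DMSO as no toxicity.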
KB-V1 cytotox: qHTS assay for MDR1-selective chemotherapeutics: Primary screen using the drug-selected MDR subline cells KB-V1; AID 1347076, 2019; Potency, µM (series often up to 46.1 µM), actives largely listed as cytotoxic; KB-V1 MDR cells viability, CellTiter-Glo, 72 h; 3.4% of 400,000 active; also: % is scaled to controls: 0 for no effect and ±100 for the full control effect; nearly all actives have a fitted effect of over 60% in size
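KB-V1 MDR subline cells in DMEM (phenol-red free, 10% FBS) exposed to compounds in qHTS concentration series for 72 h at 37 degrees C. Viability read by CellTiter-Glo luminescence; concentration-effect curves fitted after normalization and correction.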
KB-3-1 tox: qHTS assay for MDR1-selective chemotherapeutics: Primary screen using the parental adenocarcinoma cell KB-3-1. KB-3-1 viability, CellTiter-Glo ATP luminescence, 72 h. AID 1347075, 2019. Potency, µM (highest dose often 46.1 µM), most hits filed as cytotoxic. 1.4% of 400,000 active; also: % is scaled to controls: 0 for no effect and ±100 for the full control effect; nearly all actives have a fitted effect of over 60% in size
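Viability of parental KB-3-1 cells, measured by CellTiter-Glo luminescence, followed a 72 h incubation at 37 °C with pinned compounds in phenol-red-free DMEM containing 10% FBS.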
ATXN viability: Viability Counterscreen for Primary qHTS for Inhibitors of ATXN expression. S2 cells (HEK-293 line with an ATXN2-luciferase reporter) viability, CellTiter-Fluor protease fluorescence, 24 h. 0.49% of 400,000 active. Potency, µM (top dose mostly 56.7 µM), hits mostly cytotoxic. AID 651635, 2014; also: nearly all actives have a fitted effect of over 40% in size
TGFb SMAD3 inh: qHTS for Inhibitors of TGF-b; HepG2 CAGA-GFP TGF-b/SMAD3 reporter, GFP fluorescence, 18 h; TGF-beta stimulated, 500 pg/mL final; Potency, µM (series often up to 46.1 µM), for inactives: top-dose activity, negative = inhibition, actives largely listed as inhibitors; 1.2% of 410,000 active; also: % is scaled to controls: 0 for no effect and ±100 for the full control effect; nearly all actives have a fitted effect of over 65% in size
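Cell-based qHTS in HEPG2 carrying a CAGA-GFP Smad reporter; compounds added before 500 pg/mL final TGF-beta, 18 h incubation at 37 degrees C, GFP fluorescence quantified per cell by imaging cytometry.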
An asterisk follows results filed as active; i = inactive; ? = inconclusive; . = no result given; ! = a repeat was not active. Calls follow the shape of the dose curve; as a rule, active = well fitted curve in the direction sought with a large enough effect; inconclusive = small, poorly fitted or top-dose-only effect, or another doubt; inactive = no such curve, though single readings can be large; an effect the other way counts as inactive or inconclusive. Potency is read from the fitted curve at half-maximal effect.

SMILES | ATXN2 expr inh | HepG2 viability | KB-V1 cytotox | KB-3-1 tox | ATXN viability | TGFb SMAD3 inh
CCOc1ccc(CCNc2ncnc3onc(-c4ccc(F)cc4)c23)cc1OCC | -22% | -26% | 2.6µM* | i | ? | -17%
Cc1ccc(CNC(=O)Cn2c(=O)ccc3cc(S(=O)(=O)N4CCC(C)CC4)ccc32)cc1 | -3% | -7% | ? | i | i | -26%
O=c1c(-c2ccc(Cl)cc2)c(C(F)(F)F)oc2c(CN3CCCCC3)c(O)ccc12 | -2% | -10% | ? | ? | i | 8%
CCOc1ccccc1NC(=O)Cn1c(=O)oc2cc(S(=O)(=O)NCc3ccccc3)ccc21 | . | -8% | i | i | . | 0%
Cc1ccc(N/C(N)=N/c2nc(CSc3nnc(C)s3)cc(=O)[nH]2)c(C)c1 | . | 0% | ? | 2.3µM* | ? | 1%
Cc1ccc(-c2noc(CCC(=O)NCC3CCCO3)n2)cc1 (stereo not given) | 11% | -23% | 21µM* | i | i | -9%
CCOC(=O)c1c(N)n(-c2ccc(Cl)c(Cl)c2)c2nc3ccccc3nc12 | 0% | -16% | ? | i | i | -5%
Cc1cccc(C(=O)N(Cc2nc(-c3ccc(Cl)cc3)no2)C(C)C)c1 | ? | -8% | i | i | i | ?
COC(=O)c1ccc2c(c1)C(C)(C)C(/C=C/c1ccc(O)cc1)=[N+]2C | 3.2µM* | 3.5µM* | 6.3µM* | ? | 7.9µM* | 4µM*
COc1cc(C)c(CN2CCOc3ccc(C(O)c4cccnc4)cc3C2)cc1C (stereo not given) | . | . | . | . | i | .
Cc1ccc(C(=O)NC(=S)Nc2ccc(S(=O)(=O)N3CCN(C)CC3)cc2)cc1 | -20% | -10% | 23µM* | i | i | 5%
COc1ccccc1N1CCN(CC(=O)Nc2cc(C)nn2-c2nc(C)cc(C)n2)CC1 | -3% | 15% | i | 4.6µM* | i | 14%
Cc1c(CCOc2ccc(C(=O)O)cc2)c2cc(Cl)ccc2n1C(c1ccccc1)c1ccccc1 | -20% | . | . | . | . | .
COc1cccc(NC(=O)CC2Nc3cc(C)c(C)cc3NC2=O)c1 (stereo not given) | 14% | -2% | i | i | i | -12%
CN(CC(=O)Nc1ccccc1C(F)(F)F)C(=O)COc1ccccc1Cc1ccccc1 | 2% | -3% | 8.2µM* | i | i | 1%
CCCc1cc(C(=O)N2CCN(S(=O)(=O)c3ccc(OC)c(OC)c3)CC2)cs1 | -2% | -34% | 5.2µM* | i | i | ?
C=CCn1c(CCNC(=O)c2ccc(Cl)c(Cl)c2)nnc1SCCOc1ccc(OC)cc1 | -17% | 1% | 5.2µM* | i | i | ?
COc1cccc(NC(=O)NC2CCN(Cc3nnnn3Cc3ccc(F)cc3)CC2)c1 | -14% | 0% | i | i | i | 0%
CNc1cccc(S(=O)(=O)N2CCCN(S(=O)(=O)c3ccc4c(c3)OCCO4)CC2)c1 | . | . | i | i | . | .
CCn1cc(Cl)c(C(=O)N2N=C(c3ccc4ccccc4c3)CC2c2ccccc2O)n1 (stereo not given) | 18µM* | -45% | ? | 21µM* | ? | 7.1µM*
CCOc1ccc(NC(=S)Nc2ccc(C)c([N+](=O)[O-])c2)cc1 | -4% | -24% | 16µM* | i | i | -2%
O=S1(=O)N=C(Oc2ccc3ccccc3c2)c2ccccc21 | . | . | i | i | . | .
Cc1cc2ccccc2c[n+]1C | . | 2% | i | ? | . | -1%
CCCCCCCCn1c2c(c(=N)c3ccccc31)CCC2 | 7.5µM* | -22% | i | 3.3µM* | ? | ?
Cc1[nH]n(-c2ccc([N+](=O)[O-])cc2)c(=O)c1C=NCC1CCCO1 (stereo not given) | 31% | -50% | ? | ? | i | ?
